Experimental data as given in ChEMBL document CHEMBL3988442, “University of Dundee, Small-Polar-MMV Screening Library” (2021).
Screen size: about 48,000 compounds; about 13,000 (27%) showed an effect of 50% or more. This is one part of the list.

Each compound was assayed on Wolbachia pipientis (assay: Anti-Wolbachia Cell-Based Screen). Settings: 5 µM.
Format: functional
Set-up: scale not given: in the data most compounds retested in dose-response had high values

In order of rising “Percent Effect” value:
1. CC(C)[C@H]1CN(S(C)(=O)=O)C[C@@H]1NC(=O)c1ccnc(N)c1  -108.5%
2. CC(C)NCC1(O)CCCN(CCC2CCCCC2)C1=O (stereo not drawn)  -46.74%
3. NC(=O)COc1ccc(CN2CCNC(C(=O)NC3CC3)C2)cc1Cl (stereo not drawn)  -45.28%
4. CC(C)(C)c1noc(CCCC(=O)N2CCNC(=O)CC2)n1  -18.62%
5. Cc1noc(C)c1CN(C)C(=O)c1ccc2c(c1O)OC(C)(C)C2  -18.28%
6. CN(CC(O)CO)C(=O)c1coc(COc2cccc(F)c2)n1 (stereo not drawn)  -18.15%
7. O=C([C@H]1COC[C@H]2CN(CC3CCC3)C[C@H]21)N1CCOCC1  -17.46%
8. CC1CCN(c2ccc3c(-c4ncc(C(=O)O)s4)noc3c2)CC1  -16.58%
9. CN(C)CCOCC1CN(Cc2ccsc2)Cc2ccnn2C1.O=C(O)C(F)(F)F.O=C(O)C(F)(F)F.O=C(O)C(F)(F)F (stereo not drawn)  -16.3%
10. CCC(C)(CC(=O)OC)NCc1nc(C)no1 (stereo not drawn)  -15.67%
11. O=C(c1cc2c([nH]c1=O)CCC2)N1CCCCC1c1cccc(F)c1 (stereo not drawn)  -12.81%
12. CN(C)CC1CN(Cc2ccsc2)Cc2nccn2C1.O=C(O)C(F)(F)F.O=C(O)C(F)(F)F (stereo not drawn)  -11.98%
13. CCC(C)(NCC(=O)NC(C)C)c1nccs1 (stereo not drawn)  -10.98%
14. Cn1nc(C(=O)N2CCCC2)c2c1CN(CC1CCOCC1)C2  -10.68%
15. Cc1nc(C)c(C(=O)N2CCc3cc(F)ccc3C2C)o1 (stereo not drawn)  -9.87%
16. CC(=O)NCCNC(=O)c1cnc2c(c1)nc(-c1ccccc1Cl)n2C  -9.781%
17. Cc1cc(C)c2nc(CNC3CCCNC3=O)cc(O)c2c1 (stereo not drawn)  -9.599%
18. COCc1nccc(C2CCCN(Cc3cccc(C#N)c3)C2)n1 (stereo not drawn)  -9.239%
19. NC(=O)N1CC(OCc2cccc3ccccc23)C1  -8.487%
20. Cn1cc(CN2CCCn3cnc(COCc4ccco4)c3C2)cn1  -8.432%
21. OCCN(Cc1cccnc1)c1ccc(Cl)cn1  -7.592%
22. O=C(O)c1cc(N2C[C@H](NC(=O)C3CCOCC3)[C@@H](C3CC3)C2)ccn1  -7.348%
23. O=C(NCc1cccnc1)C1=NOC2(CCN(C(=O)N3CCCC3)C2)C1.O=C(O)C(F)(F)F (stereo not drawn)  -7.099%
24. CN(Cc1cc[nH]n1)C(=O)c1cccc(CCC(C)(C)O)c1  -7.029%
25. Clc1cccc(CNC2CCN(CCc3ccncc3)CC2)c1  -6.723%
26. O=C(Nc1cccnc1)Nc1ccn(CC(F)F)n1  -6.683%
27. CCN(CC)CC1CN(Cc2nccs2)Cc2nccn2C1.O=C(O)C(F)(F)F.O=C(O)C(F)(F)F (stereo not drawn)  -6.3%
28. Cn1cc(NC(=O)NCc2ccsc2)ccc1=O  -5.862%
29. O=C(NCc1cccnc1)C1=NOC2(CCN(S(=O)(=O)C3CC3)C2)C1 (stereo not drawn)  -5.335%
30. O=C1CCN(C(=O)CCc2cc(Br)cs2)CCN1  -5.326%
31. O=C1NCCCc2[nH]c(Cc3cccc(Cl)c3)nc21  -5.245%
32. CCCc1nc(CN(C)CC2CCN(CCO)CC2)no1  -5.007%
33. COC(=O)c1cc(C(=O)N2CCc3ccc(F)cc3C2C)ccn1 (stereo not drawn)  -4.117%
34. CC(=O)N1C[C@H](NC(=O)c2ccnc(N)c2)[C@@H](C(C)C)C1  -4.113%
35. O=C(O)C(F)(F)F.O=C(c1nc2c(o1)CN(CC1CC1)C2)N1CCCC1  -4.032%
36. Cc1nc(CN2Cc3nccn3CC(CN3CCCC3)C2)cs1.O=C(O)C(F)(F)F.O=C(O)C(F)(F)F (stereo not drawn)  -3.569%
37. N#CC1(C(=O)N2C[C@H]3CC[C@@H]2CN(Cc2ccncc2)C3)CCOCC1  -3.393%
38. CCN(CC)CC1CN(Cc2c(C)noc2C)Cc2nccn2C1 (stereo not drawn)  -2.257%
39. O=C(NCc1cccnc1)C1=NOC2(CCN(C3CCOCC3)C2)C1 (stereo not drawn)  -2.233%
40. Cc1nn(C)c(Oc2ccc(Cl)cc2)c1CN1CC[C@H](CO)[C@@H](O)C1  -1.259%
41. CSCC[C@@H](CO)n1ccnc1-c1nccn1C  -1.218%
42. CC1(C)COCCN1C(=O)CCc1nc(-c2ccccn2)no1  -0.8567%
43. CNc1nc(C(=O)N2C[C@H]3CC[C@@H]2CN(C2CCOCC2)C3)cs1  -0.4329%
44. CN(C)CC1(O)CCCN(c2nc(-c3ccccc3)no2)CC1 (stereo not drawn)  -0.08727%
45. CS(=O)(=O)NCC(=O)N[C@H]1CN(c2cnccn2)C[C@@H]1C1CC1  0.2443%
46. Cc1ccn2ncc(C(=O)N3CCCC(n4nc(C)nc4C)C3)c2n1 (stereo not drawn)  0.3182%
47. CC(=O)N[C@@H]1CN(Cc2nnc(-c3ccccc3)o2)C[C@H]1C(C)C  0.5134%
48. CNC(=O)[C@@H](c1ccccc1F)N1CCC[C@H]1C(=O)NC1CCCC1.Cl  0.555%
49. Cc1noc(C)c1CN1CCN(CCN(C)C)c2ncccc2C1.O=C(O)C(F)(F)F.O=C(O)C(F)(F)F.O=C(O)C(F)(F)F  0.7067%
50. CC(C)(C)c1ccc2c(c1)CCN2C(=O)c1[nH]c(=O)[nH]c(=O)c1N  1.564%
51. Cc1nc(C)c(C(=O)N2CCc3ccc(F)cc3C2C)o1 (stereo not drawn)  2.437%
52. Cl.O=C(Nc1ccccc1F)C1=NOC2(CCNCC2)C1  2.616%
53. COC(C)(C)C(=O)N[C@H]1CN(c2ncccc2C(N)=O)C[C@@H]1C(C)C  2.672%
54. CC(C)(C)c1ccc2c(c1)CCN2C(=O)c1nc(=O)[nH][nH]1  2.994%
55. O=C1CCN(C(=O)C2(c3ccc(Br)cc3)CC2)CCN1  3.303%
56. Cc1cc2c(cc1C)C(NCc1nnc3n1CCCCC3)CCCO2 (stereo not drawn)  3.518%
57. CC(C)[C@@H]1CN(Cc2ccccc2C#N)C[C@H]1NC(=O)N(C)C  4.058%
58. CC(C)CCN1Cc2c(C(=O)N3CCCC3)nn(C)c2C1.O=C(O)C(F)(F)F  4.332%
59. O=C(Cc1cccc(Cl)c1)N[C@@H]1CCNC[C@H]1O  4.451%
60. CCOCC1CN(Cc2cccc(C#N)c2)Cc2nccn2C1.O=C(O)C(F)(F)F (stereo not drawn)  5.676%
61. CC(=O)N1CCCN(C(=O)NCCc2cc(Cl)cc(Cl)c2)CC1  8.517%
62. O=C(NCCOc1ccc(Cl)cc1)N1CCS(=O)(=O)CC1  9.107%
63. COC(C)(C)C(=O)N[C@H]1CN(c2nccnc2N(C)C)C[C@@H]1C(C)C  9.529%
64. Cc1ccc2c(n1)N(CCN(C)C)CCN(Cc1c(C)noc1C)C2.O=C(O)C(F)(F)F.O=C(O)C(F)(F)F.O=C(O)C(F)(F)F  11.23%
65. O=C(Cc1ccccc1)N1Cc2nccn2CC(CN2CCCC2)C1.O=C(O)C(F)(F)F (stereo not drawn)  14.72%
66. CC(CNC(=O)N1CCNC(=O)CC1)Cc1cccs1 (stereo not drawn)  17.79%
67. O=C(N[C@H]1CN(c2ccncc2)C[C@@H]1C1CC1)C1CCOCC1  31.8%
68. Cl.Cl.Clc1cccc(C[C@@H]2NCCC[C@@H]2Nc2cccc(Cl)c2)c1  33.15%
69. CN(C)CCOCC1CN(Cc2cccc(F)c2)Cc2nccn2C1.O=C(O)C(F)(F)F.O=C(O)C(F)(F)F (stereo not drawn)  63.4%
70. CCN(CC)CC1CN(CCc2ccccc2)Cc2nccn2C1.O=C(O)C(F)(F)F.O=C(O)C(F)(F)F (stereo not drawn)  77.99%
71. CC(C)[C@H]1CN(c2ccnc(N)n2)C[C@@H]1NC(=O)C1(C#N)CCOCC1  89.33%
72. N#Cc1cccc(CN2Cc3nccn3CC(CN3CCCC3)C2)c1.O=C(O)C(F)(F)F.O=C(O)C(F)(F)F (stereo not drawn)  90.25%
73. CC(C)[C@H]1CN(c2cnccn2)C[C@@H]1NC(=O)C1(C#N)CCOCC1  90.9%
74. Cc1cc(N2C[C@H](NC(=O)C3(C#N)CCOCC3)[C@@H](C(C)C)C2)ccn1  95.25%
75. CN(C)CC1CN(Cc2cccc(C#N)c2)Cc2nccn2C1.O=C(O)C(F)(F)F.O=C(O)C(F)(F)F (stereo not drawn)  95.93%
76. Cn1nc(C(=O)N2CCOCC2)c2c1CN(CC1CCC1)C2  98%
77. CC(C)[C@H]1CN(c2ccncc2)C[C@@H]1NC(=O)C1(C#N)CCOCC1  98.03%
78. O=C1CCN(C(=O)NCCc2c[nH]c3ccc(Cl)cc23)CCN1  98.23%
79. CC1c2ccc(F)cc2CCN1C(=O)c1[nH]c(=O)[nH]c(=O)c1N (stereo not drawn)  98.7%
80. CC(C)[C@H]1CN(Cc2ccncc2)C[C@@H]1NC(=O)C1(C#N)CCOCC1  101.3%
81. CN(C)CCN1CCN(Cc2cccc(C#N)c2)Cc2cccnc21.O=C(O)C(F)(F)F.O=C(O)C(F)(F)F.O=C(O)C(F)(F)F  101.9%
82. Cn1nc(C(=O)N2CCOCC2)c2c1CN(CC1CC1)C2.O=C(O)C(F)(F)F.O=C(O)C(F)(F)F  102.2%
83. CC1c2cc(F)ccc2CCN1C(=O)c1[nH]c(=O)[nH]c(=O)c1N (stereo not drawn)  103.3%
84. N#Cc1cccc(CN2Cc3nccn3CC(COCC3CC3)C2)c1.O=C(O)C(F)(F)F (stereo not drawn)  104.1%
85. O=C(Nc1ccccc1)C1=NOC2(CCCN(C(=O)C3CCCC3)C2)C1 (stereo not drawn)  104.4%
86. O=C1CCN(C(=O)CCc2ccc(Cl)cc2Cl)CCN1  106.4%
87. COCC1CN(Cc2cccc(C#N)c2)Cc2nccn2C1 (stereo not drawn)  107.2%
88. O=C1CCN(C(=O)NCCCc2ccc(Cl)cc2Cl)CCN1  108.4%
89. CC1c2ccc(F)cc2CCN1C(=O)c1nc(=O)[nH][nH]1 (stereo not drawn)  110%
90. O=C(Nc1ccccc1)C1=NOC2(CCCN(C(=O)N3CCCC3)C2)C1 (stereo not drawn)  131.1%
91. Cl.Clc1cccc(N[C@H]2CCCN[C@H]2Cc2ccccc2)c1  152.2%
92. Cl.Cl.Clc1cccc(C[C@@H]2NCCC[C@@H]2Nc2ccccc2)c1  167.6%
93. CCN(CC)CC1CN(Cc2cccc(C#N)c2)Cc2nccn2C1.O=C(O)C(F)(F)F.O=C(O)C(F)(F)F (stereo not drawn)  268.5%
